Hits are enriched below; roughly 6.8% of the tested compounds scored in any of these assays.
MCF10A rereplic: inducers of DNA re-replication in MCF 10A breast cells. AID 624296. MCF 10A DNA re-replication, Hoechst nuclear intensity, 48 h. hit rate 2.9% among 350,000. Potency, µM (doses to about 46.1 µM), for the others: at the highest dose activity, positive = re-replication, hits mostly activators; note: % of control where 0% means no effect; nearly all actives have a fitted effect of over 50% in size
KB-3-1 cytotox: KB-3-1 parental cell cytotoxicity; KB-3-1 viability, CellTiter-Glo ATP luminescence, 72 h; Potency, µM (doses to about 46.1 µM), actives largely listed as cytotoxic; hit rate 1.4% among 400,000; note: % is set by controls: 0 for no effect and ±100 for the full control effect; nearly all actives have a fitted effect of over 60% in size
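KB-3-1 cells, DMEM (no phenol red) + 10% FBS; compound by pin transfer, 72 h, 37 °C. Readout: CellTiter-Glo luminescence after 10 min. Data normalized, curve-fitted.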
SW480 rereplic: DNA re-replication induction in SW480 cells; Potency, µM (highest dose often 46.1 µM), for inactives: at the highest dose re-replication activation, most hits filed as activators; SW480 DNA re-replication, Hoechst DNA content imaging, 48 h; hit rate 1.8% among 340,000; note: % of control where 0% means no effect; nearly all actives have a fitted effect of over 55% in size
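Quantitative HTS format with DMSO vehicle controls; 48 hr drug incubation at 37 C, then 40 min Hoechst staining and scanning imager measurement at 405 nm excitation.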
PINK1 modulator: modulators of PINK1 expression. PINK1 immunofluorescence, high-content cytometry, 24 h. Potency, µM (series often up to 76.6 µM), for inactives: at the top dose activation (PINK1 increase), usual class: activators. AID 624263. hit rate 0.2% among 410,000; active = well fitted activation curve with a large enough effect; inconclusive = small, poorly fitted or top-dose-only effect; cell line not stated here; note: % of control where 0% means no effect; nearly all actives have a fitted effect of over 65% in size
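Compound titrations (5 concentrations, 24 h) on a stable cell line; DMSO and CCCP controls. Endpoint: fixed-cell PINK1 immunofluorescence with mitochondrial, cell and nuclear markers, scanned by microplate cytometer.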
PTAP TSG101 blk: blocks PTAP/TSG101 interaction to inhibit HIV-1 budding; Q99816; Fluorescence polarization, FITC-PTAP peptide / Tsg101 binding; Potency, µM (doses to about 115 µM), for inactives: at the top dose activity change, negative = inhibition, hits mostly inhibitors; 340,000 tested, under 10 active; AID 493005; active = well fitted inhibition curve with a large enough effect in the main read-out, with a control signal flat, not every such curve was filed as active; inconclusive = small, poorly fitted or top-dose-only effect, or effect the other way, or a change in a side signal; inactive = no such curve, though single readings can be large or run the other way; note: % of control where 0% means no effect
Target sequence (Q99816 whole entry, looked up): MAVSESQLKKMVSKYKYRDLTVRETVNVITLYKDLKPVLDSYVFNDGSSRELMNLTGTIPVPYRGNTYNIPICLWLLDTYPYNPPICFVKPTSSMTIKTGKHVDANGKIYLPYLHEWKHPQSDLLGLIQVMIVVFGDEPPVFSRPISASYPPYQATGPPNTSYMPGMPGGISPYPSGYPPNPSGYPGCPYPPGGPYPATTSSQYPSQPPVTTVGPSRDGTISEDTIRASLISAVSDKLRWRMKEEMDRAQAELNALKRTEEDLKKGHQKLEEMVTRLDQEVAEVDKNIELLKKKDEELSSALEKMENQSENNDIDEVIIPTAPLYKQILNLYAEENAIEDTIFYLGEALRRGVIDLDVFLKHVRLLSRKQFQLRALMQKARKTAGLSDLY
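Fluorescence polarization binding of Tsg101 binding domain (10 uM final) to FITC-labeled PTAP peptide (50 nM final) in HEPES pH 7.5 buffer with NaCl, Tween 20, EDTA, TCEP. Compounds added before peptide; binding 20 min at RT.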
KB-V1 MDR tox: KB-V1 MDR subline cytotoxicity. KB-V1 MDR cells viability, CellTiter-Glo, 72 h. Potency, µM (top dose mostly 46.1 µM), hits mostly cytotoxic. hit rate 3.4% among 400,000. AID 1347076; note: % is set by controls: 0 for no effect and ±100 for the full control effect; nearly all actives have a fitted effect of over 60% in size
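Compound-treated KB-V1 multidrug-resistant cells, 72 h, 37 degrees C; viability by CellTiter-Glo. Fitted qHTS curves give the values.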
Starred values were filed as active, the others as inactive; i = inactive; ? = inconclusive; / = not tested or not shown; [ ] = dose if it differs, or a comment. Unless noted, calls come from the whole dose curve; as a rule, active = well fitted curve in the direction sought with a large enough effect; inconclusive = small, poorly fitted or top-dose-only effect, or another doubt; inactive = no such curve, though single readings can be large; an effect the other way counts as inactive or inconclusive. Potency is the fitted concentration of half-maximal effect.

SMILES | MCF10A rereplic | KB-3-1 cytotox | SW480 rereplic | PINK1 modulator | PTAP TSG101 blk | KB-V1 MDR tox
Cc1ccc(S(=O)(=O)N2CCC(=O)N(C(COCc3ccc(C(F)(F)F)cc3)Cc3ccccc3)CC2)cc1 (stereo not drawn) | 3.66µM* | i | 25.2% | -0.3% | -6.7% | i
CCn1nc(C)c2c(-c3ccccc3)cc(=O)n(C(C)C(=O)NCc3ccc(C)cc3)c21 (stereo not drawn) | / | i | / | 14.3% | / | i
O=S1(=O)N=C(Oc2ccccc2C(F)(F)F)c2ccccc21 | / | i | / | / | / | ?
CC1Cc2ccccc2N1C(=O)CSc1nc(-c2ccccc2)cs1 (stereo not drawn) | 0.4% | i | -3.6% | 3.1% | 2.6% | ?
Nc1nc(=S)c2ncn(C3OC(CO)C(O)C3O)c2[nH]1 (stereo not drawn) | ? | 5.8µM* | 8.1% | -1.2% | -8.8% | 1.03µM*
O=C(CSCc1cc(=O)[nH][nH]1)Nc1ccc(F)cc1 | 1.9% | i | 2.1% | -0.6% | -0.5% | ?
COc1ccc(NC(=O)c2ccccc2SC)cc1OC | -13.6% | i | -5.2% | 0.5% | -0.9% | i
Cc1nc(SCc2nc3ccc(C(F)(F)F)cc3[nH]2)c2oc3ccccc3c2n1 | ? | 16.4µM* | 6.4% | 15.8µM* | 0.6% | i
COc1ccc(OCc2cc(C(=O)NCC3CCOCC3)no2)c(Cl)c1 | 1.9% | i | ? | -0.1% | -2.5% | i
CCOC(=O)CN1C(=O)S/C(=C\c2ccc(-c3ccc(C(=O)O)c(Cl)c3)o2)C1=O | 23.1µM* | i | 0.651µM* | -0.1% | -3.5% | i
CCNC(=S)N(Cc1cc2c(C)ccc(C)c2[nH]c1=O)C1CCCC1 | ? | ? | 3.66µM* | 4.5% | -1.8% | i
COc1ccc(C(C[N+](=O)[O-])C2(c3ccc(OC)c(OC)c3)C(=O)c3ccccc3C2=O)cc1 (stereo not drawn) | ? | ? | 3.26µM* | -2.3% | -2.7% | ?
COCCCNC(=O)CN1C(=O)/C(=C/c2ccccc2C)Sc2ccccc21 | 8.8% | i | -12.3% | 1.0% | -0.1% | ?
CCC(CC)NC(=O)CON=C1c2ccccc2-c2ccccc21 | 1.6% | i | -153.2% | ? | 3.2% | 23.1µM*
CN(C)CCNC(=O)CN1C(=O)CCn2nc(-c3cn(C)c4ccccc34)cc21 | / | i | / | 0.2% | / | i
COCCNc1nnc(SCC(=O)Nc2nnc(-c3ccccc3)o2)s1 | 1.9% | i | -2.1% | 3.5% | 0.3% | i
COCc1cc(C)nc(SCC(=O)Nc2cccc(C)c2C)c1C#N | -7.8% | i | -9.7% | / | -1.1% | i
COc1ccc(C(=O)NC(=S)Nc2cccc(Cl)c2N2CCOCC2)cc1[N+](=O)[O-] | -4.0% | i | 7.31µM* | 20.9%[38.3 µM] | -5.7% | i
CCNC(=S)Nc1ccc(Cl)cc1 | 3.1% | i | -1.8% | 1.9% | 0.2% | i
N#C/C(=C\c1cccc(O)c1)C(=O)N1CCCCC1 | 18.4µM* | i | ? | 0.1% | 0.1% | ?
O=[N+]([O-])c1ccc(NC(=S)NCc2ccc(F)cc2)cc1 | 16.4µM* | ? | ? | ? | -3.7% | ?
CN(C)C(=O)c1ccc(NC(=O)Cn2nnnc2-c2ccccc2F)cc1 | / | / | / | 0.6% | / | /
COCCNc1cc(C)nc2cc(-c3ccc(C)cc3)nn12 | ? | i | 16.4µM* | 3.6% | -0.3% | ?
Cc1cccnc1-c1cccc2c1OC(CNC(=O)Cc1c(C)noc1C)C2 (stereo not drawn) | / | / | / | 0.5% | / | /
COc1cc2c(cc1OC)C1=C(C#N)CC/C(=N\S(=O)(=O)c3cccc(Cl)c3)N1CC2 | 2.4% | ? | 3.5% | -41.4%[38.3 µM] | 1.3% | 16.4µM*
SMILES | MCF10A rereplic | KB-3-1 cytotox | SW480 rereplic | PINK1 modulator | PTAP TSG101 blk | KB-V1 MDR tox
COCCOC(=O)C1=C(C)NC(=S)NC1/C=C/c1ccccc1 (stereo not drawn) | -1.9% | i | 0.7% | 0.0% | -3.0% | i
O=C1C(=Cc2ccncc2)CCCc2ccccc21 | / | ? | / | -1.8% | / | ?
CN1CCN(c2nc3ccccc3nc2NS(=O)(=O)c2ccc(Br)cc2)CC1 | 7.4% | i | 0.1% | -1.0% | -9.0% | i
CCC(C)c1ccccc1NC(=O)COC(=O)c1ccc(N2CCCC2)c([N+](=O)[O-])c1 (stereo not drawn) | 5.4% | 0.0023µM* | -3.9% | 4.0% | 0.3% | i
C/C=C(\C)CN1CCC(n2nccc2NC(=O)CCOc2ccccc2)CC1 | 39.8% | i | 18.4µM* | -1.1% | -1.3% | i
COc1cc(Cl)c(C)cc1NC(=O)c1cc(CN2CCOCC2)on1 | / | i | / | 3.7% | / | i
CN1C(=O)c2cccc(NCCCCCCN3C(=O)c4ccccc4C3=O)c2C1=O | -17.1% | i | -1.1% | ? | 0.5% | i
O=P(Cc1ccccc1)(Cc1ccccc1)c1ccccc1 | -1.0% | i | -3.0% | -4.1% | -1.4% | 18.4µM*
CCC(C(=O)Nc1cc(F)ccc1F)n1nc(C)c2c(C)n(-c3ccc(C)cc3)nc2c1=O (stereo not drawn) | 15.5% | ? | -1.0% | -0.9% | -1.6% | ?
CC(=O)Nc1ccc(S(=O)(=O)Nc2c(C)nn(-c3ccccc3)c2C)cc1 | -5.8% | i | -3.3% | 1.0%[38.3 µM] | -5.9% | i
COc1ccc(NC(=O)c2ccc3ccccc3c2)cc1NS(=O)(=O)c1ccc(F)cc1 | 9.0% | i | -2.2% | -2.8% | -2.6% | 20.6µM*
O=C(Nc1ccc(Cl)cc1Cl)c1cccc(N2C(=O)C=CC2=O)c1 | 13µM* | i | 8.2µM* | -0.6% | -5.8% | i
COc1cc2nc(CN(C)Cc3ccc(SC)cc3)[nH]c(=O)c2cc1OC | 12.7% | i | 8.4% | 3.2% | -4.2% | ?
O=C(CCN1CCN(CCO)CC1)Nc1ccccc1 | 0.651µM* | i | -5.0% | 0.2% | -8.7% | i
Cc1cccc2c(C(O)c3cn(C)c4ccccc34)c[nH]c12 (stereo not drawn) | / | i | / | / | / | i
CCCCN(CC)S(=O)(=O)c1ccc(C(=O)N=c2sc3cc(NC(C)=O)ccc3n2C)cc1 | 10.3µM* | ? | 7.31µM* | ? | -0.3% | i
CC(=O)c1cccc(NC(=O)C2CCN(S(=O)(=O)c3ccc4c(c3)oc(=O)n4C)CC2)c1 | / | i | / | 2.6% | / | ?
COc1ccccc1N(Cc1ccccc1)S(=O)(=O)c1cccc(C(=O)O)c1 | 2.7% | i | -5.1% | -2.4% | -4.2% | i
Cc1ccc(O)c(-c2cc(-c3cccc(F)c3)n[nH]2)c1 | 25.9µM* | ? | ? | 3.7% | 1.3% | ?
COc1ccccc1CNc1ccnc(-c2ccc(C(=O)N(C)C)cc2)n1 | / | / | / | -0.1% | / | /

High-throughput results (PubChem)
